Results filed as inconclusive are left out. Unmarked numbers belong to inactive results. Activity calls are given as the source filed them. Calls come from the whole dose curve.
Assay: Nuclear factor erythroid 2-related factor 2/antioxidant responsive element (Nrf2/ARE) small molecule agonists: luciferase reporter gene qHTS assay in human keratinocytes (AID 1919969); note: nearly all actives have a fitted effect of over 35% in size
Conditions: KeratinoSens HaCaT ARE-luciferase, luminescence, 24 h; series mostly up to 92.4 µM; activity, positive = activation: at the top concentration
From the text: National Center for Advancing Translational Sciences [NCATS]
Division of Preclinical Innovation [DPI]
U.S. Environmental Protection Agency [EPA]
National Institutes of Environmental Health Sciences [NIEHS]
National Toxicology Program [NTP]
U.S. Food and Drug Administration [FDA]
Oxidative stress has been implicated in the pathogenesis of a variety of diseases ranging from cancer to neurodegeneration. The antioxidant response element (ARE) signaling pathway plays an important role in the amelioration of oxidative stress. The KeratinoSens (Givaudan, Switzerland) is an in vitro test method which quantifies luciferase induction as a measure of activation of Keap1-Nrf2-antioxidationt/electrophile response element (ARE) dependant pathway in HaCaT human keratinocytes stably transfected with a selectable plasmid. The KeratinoSens assay is a cell-based assay with a reporter cell line to detect potential skin sensitizers by their ability to induce the Nrf2/ARE-response. The activation of the report gene under culture conditions can be detected by ONE-Glo Luciferase Assay System (Promega, Madison, WI). This cell line has been used to screen the Tox21 10K compound library to identify agonists that induce oxidative stress. The cytotoxicity of the Tox21 compound library against the KS-ARE cell line was tested in parallel by measuring the cell viability using CellTiter- Fluor assay system (Promega, Madison, WI) in the same wells.
HaCaT derived cell line KeratinoSens were dispensed at 1,500 cells/5uL/well in 1536-well white wall/solid bottom plates using a Multidrop Combi (ThermoFisher Scientific, Waltham, MA) dispenser. After the assay plates were incubated at 37 C/5% CO2 for 5 h, 23 nL of compounds dissolved in DMSO, positive controls or DMSO only was transferred to the assay plate by a pintool workstation (Kalypsys, San Diego, CA). The plates were incubated at 37 C/5% CO2 for 23 h, followed by addition of 1uL/well of CellTiter-Fluor reagent into the assay plates using a Flying Reagent Dispenser (Aurora Discovery, San Diego, CA) for cell viability readout that measures cytotoxicity. After 1 h incubation at 37 C/5% CO2 the fluorescence intensity was measured using a ViewLux (PerkinElmer, Shelton, CT) plate reader. Then 4uL/well of One-Glo were added using a Flying Reagent Dispenser. After the plates were incubated at room temperature for 30 min, the luminescence intensity in the assay plates was measured using ViewLux plate reader.
% is set by controls: 0 for no effect and ±100 for the full control effect; potency is the fitted concentration of half-maximal effect.

| SMILES | activity, positive = activation | Potency |
| --- | --- | --- |
| C=CCOC(=O)C(C)(C)OC(=O)c1cc(-n2c(=O)cc(C(F)(F)F)n(C)c2=O)ccc1Cl | -10.3% | – |
| O=S(=O)(Cl)c1ccccc1 | -4.04% | – |
| CSc1nc(N=[N+]=[N-])nc(NC(C)C)n1 | -0.161% | – |
| COc1cccc2c1cc([N+](=O)[O-])c1c(C(=O)O)cc3c(c12)OCO3 | – | 12.2 µM (active) |
| Nc1ccc(N=Nc2ccccc2)cc1 | – | 10.9 µM (active) |
| CCC(OC(C)=O)C(CC(C)NC)(c1ccccc1)c1ccccc1 (stereo not given) | -43.3% | – |
| O=C1C=CC(=O)c2ccccc21 | – | 6.11 µM (active) |
| BrCC1CO1 (stereo not given) | 2.81% | – |
| O=[Se]=O | 0.15% [at 42.5 µM] | – |
| CCCCCCCc1ccc(O)cc1 | – | 24.3 µM (active) |
| CCCC[P+](CC)(CCCC)CCCC (tested in a mixture with another compound) | 2.28% | – |
| CC(C)CC(C)N (stereo not given) | -6.83% | – |
| O=C(O)c1cc(I)cc(I)c1I | 19.3% | – |
| CNC(=O)Oc1ccc(N(C)C)c(C)c1 | – | 24.3 µM (active) |
| CC(C)=CC1C(C(=O)OC(C#N)c2cccc(Oc3ccccc3)c2)C1(C)C (stereo not given) | 16.9% | – |
| Fc1ccc(Oc2ccnc3cc(Cl)cc(Cl)c23)cc1 | – | 24.3 µM (active) |
| O=C1NC(=O)C(=O)C(=O)N1 | -15% | – |
| CC(C)C(Br)C(=O)NC(N)=O (stereo not given) | 1.89% [at 42.5 µM] | – |
| C[C@]12C=CC(=O)C=C1CC[C@@H]1[C@@H]2CC[C@@]2(C)[C@H]1CC[C@]2(C)O | 8.03% [at 42.5 µM] | – |
| C=CC(=C)C | -1.89% | – |

| SMILES | activity, positive = activation | Potency |
| --- | --- | --- |
| CC1N=C(N)OC1c1ccccc1 (stereo not given) | 2.74% | – |
| C[As+](C)(C)CC(=O)[O-] | 5.26% | – |
| Fc1ccc(C(OCCN2CCN(CCCc3ccccc3)CC2)c2ccc(F)cc2)cc1 | -41% [at 42.5 µM] | – |
| Cc1ccc(-c2c(Cl)nc(C#N)n2S(=O)(=O)N(C)C)cc1 | – | 9.68 µM (active) |
| O=C1CN2CCOC2(c2ccccc2Cl)c2cc(Cl)ccc2N1 (stereo not given) | -5.87% [at 42.5 µM] | – |
| CC(O)(CS(=O)(=O)c1ccc(F)cc1)C(=O)Nc1ccc(C#N)c(C(F)(F)F)c1 (stereo not given) | -4.12% [at 42.5 µM] | – |
| CCOP(=S)(OCC)SC(CCl)N1C(=O)c2ccccc2C1=O (stereo not given) | – | 30.6 µM (active) |
| COc1cccc(C(=O)NN(C(=O)c2cc(C)cc(C)c2)C(C)(C)C)c1C | -14.7% | – |
| CNC(=O)O/N=C(\C)SC | -8.03% | – |
| CC[C@@H](CO)NC(=O)[C@@H]1C=C2c3cccc4[nH]cc(c34)C[C@H]2N(C)C1 | 1.24% [at 42.5 µM] | – |
| CC[N+]1(C)CCCC(OC(=O)C(O)(c2ccccc2)c2ccccc2)C1 (stereo not given) | -9.06% [at 42.5 µM] | – |
| COc1nn(CSP(=S)(OC)OC)c(=O)s1 | – | 68.6 µM (active) |
| CCN[C@H](C)Cc1cccc(C(F)(F)F)c1 | -4.78% | – |
| N#CC(C#N)=C(C#N)C#N | 6.6% | – |
| CCOCn1c(-c2ccc(Cl)cc2)c(C#N)c(Br)c1C(F)(F)F | – | 24.3 µM (active) |
| ClSC(Cl)(Cl)Cl | 1.11% | – |
| Cc1c(Cl)c(=O)oc2cc(OP(=O)(OCCCl)OCCCl)ccc12 | 6.47% [at 42.5 µM] | – |
| O=CCCl | 7.82% | – |
| Cc1cccc(Cc2cnc[nH]2)c1C | -0.378% [at 42.5 µM] | – |
| O=C(O)CC(Cl)C(=O)O (stereo not given) | 1.86% | – |
